# Data reported in paper PMC5540273 (PLoS ONE, 2017).
# Tests used:
# Settings in all cases: concentration: 1 μM, replicates: in singlicate; n = 1
# [1] = system: T1, ERK4
# T1 construct: gene MAPK4
# [2] = system: T2, ERK5
# T2 construct: gene MAPK7
# [3] = system: T3, ERK8
# T3 construct: gene MAPK15
# [4] = system: ERN1
# [5] = system: T4, FAK
# T4 construct: gene PTK2
# [6] = system: FER
# [7] = system: FES
# [8] = system: FGFR1
# [9] = system: FGFR2
# [10] = system: FGFR3
# [11] = system: FGFR4
# [12] = system: FGR
# [13] = system: FLT1
# [14] = system: FLT3-autoinhibited
# [15] = system: FLT3
# [16] = system: FLT4
# [17] = system: FRK
# [18] = system: FYN
# [19] = system: GAK
# [20] = system: T5, GCN2(Kin.Dom.2,S808G)
# T5 construct: gene EIF2AK4
# 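Also: KINOMEscan kinase panel screen.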
compound,measurement,setting,value
CCCc1ccc(S(=O)(=O)NC2CCN(c3ccnc(Nc4ccc(OC)cc4)n3)C2)cc1 (centres unmarked) [GSK1379737],%Inh,[1],17%
same,%Inh,[2],0%
same,%Inh,[3],0%
same,%Inh,[4],0%
same,%Inh,[5],0%
same,%Inh,[6],12%
same,%Inh,[7],0%
same,%Inh,[8],0%
same,%Inh,[9],0%
same,%Inh,[10],0%
same,%Inh,[11],8%
same,%Inh,[12],12%
same,%Inh,[13],3%
same,%Inh,[14],0%
same,%Inh,[15],26%
same,%Inh,[16],9%
same,%Inh,[17],0%
same,%Inh,[18],7%
same,%Inh,[19],0%
same,%Inh,[20],33%
Cn1cc(-c2ccc3c(c2)CCN3C(=O)Cc2cccc(C(F)(F)F)c2)c2c(N)ncnc21 [GSK2606414],%Inh,[1],7%
same,%Inh,[2],0%
same,%Inh,[3],23%
same,%Inh,[4],21%
same,%Inh,[5],0%
same,%Inh,[6],0%
same,%Inh,[7],0%
same,%Inh,[8],20%
same,%Inh,[9],0%
same,%Inh,[10],0%
same,%Inh,[11],0%
same,%Inh,[12],0%
same,%Inh,[13],31%
same,%Inh,[14],3%
same,%Inh,[15],28%
same,%Inh,[16],22%
same,%Inh,[17],0%
same,%Inh,[18],13%
same,%Inh,[19],3%
same,%Inh,[20],5%
Clc1ccc(-c2cc(-c3c[nH]nc3-c3ccccn3)ccn2)cc1 [GW681251],%Inh,[1],6%
same,%Inh,[2],0%
same,%Inh,[3],0%
same,%Inh,[4],0%
same,%Inh,[5],0%
same,%Inh,[6],9%
same,%Inh,[7],0%
same,%Inh,[8],0%
same,%Inh,[9],0%
same,%Inh,[10],1%
same,%Inh,[11],13%
same,%Inh,[12],11%
same,%Inh,[13],20%
same,%Inh,[14],0%
same,%Inh,[15],0%
same,%Inh,[16],0%
same,%Inh,[17],0%
same,%Inh,[18],10%
same,%Inh,[19],74%
same,%Inh,[20],7%
Cl.Cl.c1ccc(-c2cc3ccncc3cc2OC2CCNCC2)cc1 [GSK1122999],%Inh,[1],8%
same,%Inh,[2],0%
same,%Inh,[3],0%
same,%Inh,[4],0%
same,%Inh,[5],0%
same,%Inh,[6],36%
same,%Inh,[7],0%
same,%Inh,[8],0%
same,%Inh,[9],0%
same,%Inh,[10],11%
same,%Inh,[11],30%
same,%Inh,[12],23%
same,%Inh,[13],28%
same,%Inh,[14],0%
same,%Inh,[15],4%
same,%Inh,[16],22%
same,%Inh,[17],0%
same,%Inh,[18],44%
same,%Inh,[19],12%
same,%Inh,[20],11%
Clc1cccc(-c2nc(Nc3ccncc3)c3ccccc3n2)c1 [GW873004],%Inh,[1],0%
same,%Inh,[2],0%
same,%Inh,[3],23%
same,%Inh,[4],0%
same,%Inh,[5],11%
same,%Inh,[6],16%
same,%Inh,[7],16%
same,%Inh,[8],37%
same,%Inh,[9],11%
same,%Inh,[10],0%
same,%Inh,[11],0%
same,%Inh,[12],55%
same,%Inh,[13],34%
same,%Inh,[14],0%
same,%Inh,[15],17%
same,%Inh,[16],52%
same,%Inh,[17],29%
same,%Inh,[18],0%
same,%Inh,[19],3%
same,%Inh,[20],0%
FC(F)(F)c1ccc(-c2nn3ncccc3c2-c2ccnc(Nc3cccc(C(F)(F)F)c3)n2)cc1 [GW828205],%Inh,[1],0%
same,%Inh,[2],0%
same,%Inh,[3],0%
same,%Inh,[4],0%
same,%Inh,[5],9%
same,%Inh,[6],2%
same,%Inh,[7],7%
same,%Inh,[8],33%
same,%Inh,[9],100%
same,%Inh,[10],8%
same,%Inh,[11],3%
same,%Inh,[12],58%
same,%Inh,[13],12%
same,%Inh,[14],0%
same,%Inh,[15],0%
same,%Inh,[16],8%
same,%Inh,[17],0%
same,%Inh,[18],0%
same,%Inh,[19],0%
same,%Inh,[20],0%
Cl.Fc1ccccc1COc1ccc(Nc2ncnc3ccc(-c4nnc(C(F)(F)F)o4)cc23)cc1Cl [GW424170],%Inh,[1],13%
same,%Inh,[2],0%
same,%Inh,[3],0%
same,%Inh,[4],2%
same,%Inh,[5],0%
same,%Inh,[6],18%
same,%Inh,[7],0%
same,%Inh,[8],0%
same,%Inh,[9],0%
same,%Inh,[10],8%
same,%Inh,[11],0%
same,%Inh,[12],6%
same,%Inh,[13],18%
same,%Inh,[14],0%
same,%Inh,[15],0%
same,%Inh,[16],3%
same,%Inh,[17],0%
same,%Inh,[18],0%
same,%Inh,[19],0%
same,%Inh,[20],0%
Nc1nc(-c2ccc3c(N)n[nH]c3c2)cc(N2CCC[C@@H](C(=O)Nc3ccccc3)C2)n1.O=C(O)C(F)(F)F.O=C(O)C(F)(F)F [GSK2288359],%Inh,[1],16%
same,%Inh,[2],0%
same,%Inh,[3],0%
same,%Inh,[4],23%
same,%Inh,[5],0%
same,%Inh,[6],0%
same,%Inh,[7],0%
same,%Inh,[8],0%
same,%Inh,[9],0%
same,%Inh,[10],7%
same,%Inh,[11],8%
same,%Inh,[12],15%
same,%Inh,[13],6%
same,%Inh,[14],29%
same,%Inh,[15],0%
same,%Inh,[16],0%
same,%Inh,[17],0%
same,%Inh,[18],38%
same,%Inh,[19],0%
same,%Inh,[20],0%
Cl.c1ccc(Cn2ncc3cc(Nc4ncnc5ccccc45)ccc32)cc1 [GW273749],%Inh,[1],35%
same,%Inh,[2],0%
same,%Inh,[3],0%
same,%Inh,[4],34%
same,%Inh,[5],0%
same,%Inh,[6],13%
same,%Inh,[7],0%
same,%Inh,[8],0%
same,%Inh,[9],0%
same,%Inh,[10],0%
same,%Inh,[11],5%
same,%Inh,[12],31%
same,%Inh,[13],17%
same,%Inh,[14],7%
same,%Inh,[15],0%
same,%Inh,[16],8%
same,%Inh,[17],0%
same,%Inh,[18],36%
same,%Inh,[19],23%
same,%Inh,[20],0%
CN1CCC(n2cnc(-c3ccc(F)cc3)c2-c2ccnc(NC3CCNCC3)n2)CC1 [SB-229482],%Inh,[1],0%
same,%Inh,[2],0%
same,%Inh,[3],0%
same,%Inh,[4],2%
same,%Inh,[5],0%
same,%Inh,[6],0%
same,%Inh,[7],5%
same,%Inh,[8],4%
same,%Inh,[9],0%
same,%Inh,[10],9%
same,%Inh,[11],0%
same,%Inh,[12],0%
same,%Inh,[13],0%
same,%Inh,[14],0%
same,%Inh,[15],27%
same,%Inh,[16],0%
same,%Inh,[17],0%
same,%Inh,[18],1%
same,%Inh,[19],0%
same,%Inh,[20],0%
CC(=O)Nc1n[nH]c2ncc(-c3ccccc3)cc12 [SB-548492],%Inh,[1],0%
same,%Inh,[2],0%
same,%Inh,[3],60%
same,%Inh,[4],0%
same,%Inh,[5],0%
same,%Inh,[6],4%
same,%Inh,[7],25%
same,%Inh,[8],4%
same,%Inh,[9],0%
same,%Inh,[10],10%
same,%Inh,[11],0%
same,%Inh,[12],16%
same,%Inh,[13],25%
same,%Inh,[14],47%
same,%Inh,[15],74%
same,%Inh,[16],0%
same,%Inh,[17],0%
same,%Inh,[18],0%
same,%Inh,[19],31%
same,%Inh,[20],27%
CN1c2ccc(-c3ccc(C(=O)NCCO)cc3)cc2-c2[nH]ncc2S1(=O)=O,%Inh,[1],0%
same,%Inh,[2],0%
same,%Inh,[3],12%
same,%Inh,[4],1%
same,%Inh,[6],11%
same,%Inh,[7],17%
same,%Inh,[8],30%
same,%Inh,[9],0%
same,%Inh,[10],0%
same,%Inh,[11],8%
same,%Inh,[12],34%
same,%Inh,[13],11%
same,%Inh,[14],20%
same,%Inh,[15],37%
same,%Inh,[16],7%
same,%Inh,[17],1%
same,%Inh,[18],15%
same,%Inh,[19],21%
same,%Inh,[20],34%
O=C(Nc1n[nH]c2nc(-c3ccco3)c(Br)cc12)c1ccc(CN2CCCC2)cc1.O=C(O)[C@H](O)[C@@H](O)C(=O)O [SB-742352],%Inh,[1],0%
same,%Inh,[2],0%
same,%Inh,[3],0%
same,%Inh,[4],0%
same,%Inh,[5],0%
same,%Inh,[6],4%
same,%Inh,[7],0%
same,%Inh,[8],0%
same,%Inh,[9],0%
same,%Inh,[10],1%
same,%Inh,[11],0%
same,%Inh,[12],3%
same,%Inh,[13],34%
same,%Inh,[14],51%
same,%Inh,[15],95%
same,%Inh,[16],1%
same,%Inh,[17],0%
same,%Inh,[18],0%
same,%Inh,[19],0%
same,%Inh,[20],0%
Fc1ccc(-c2ncn(CCCNCc3ccccc3)c2-c2ccncc2)cc1,%Inh,[1],14%
same,%Inh,[2],0%
same,%Inh,[3],13%
same,%Inh,[4],14%
same,%Inh,[5],0%
same,%Inh,[6],13%
same,%Inh,[7],23%
same,%Inh,[8],0%
same,%Inh,[9],0%
same,%Inh,[10],0%
same,%Inh,[11],0%
same,%Inh,[12],17%
same,%Inh,[13],0%
same,%Inh,[14],0%
same,%Inh,[15],0%
same,%Inh,[16],22%
same,%Inh,[17],0%
same,%Inh,[18],0%
same,%Inh,[19],0%
same,%Inh,[20],0%
COc1ccc(Nc2nccc(N3CCC(NC(=O)c4cccc(NC(C)=O)c4)C3)n2)cc1 (centres unmarked) [GSK1379732],%Inh,[1],7%
same,%Inh,[2],0%
same,%Inh,[3],5%
same,%Inh,[4],0%
same,%Inh,[5],0%
same,%Inh,[6],12%
same,%Inh,[7],0%
same,%Inh,[8],0%
same,%Inh,[9],37%
same,%Inh,[10],19%
same,%Inh,[11],3%
same,%Inh,[12],27%
same,%Inh,[13],23%
same,%Inh,[14],0%
same,%Inh,[15],0%
same,%Inh,[16],6%
same,%Inh,[17],0%
same,%Inh,[18],0%
same,%Inh,[19],16%
same,%Inh,[20],9%
